Assay results published in PubChem BioAssay (NCI).
About 83,000 compounds went through this panel and 20% of them were active in at least one assay; those are over-represented in the sample as a whole.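 Single-concentration screen, 48 h exposure, 96-well plates. Endpoint: percent growth. Below 10 = active.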 Values without a mark were called inactive. Activity calls are given as the source filed them.

These compounds were tested on MDA-MB-468 breast (assay: NCI-60 one-dose screen, 48 h (100 = growth as untreated, 0 = no growth, -100 = all killed)). Details: 10 µM unless noted.
`CCc1cccc2c1S/C(=C/c1ccc(Cl)cc1)C2=O` gave a growth of 93.6%.
`Cc1ccc2c(c1)C(C)Cc1c(N(C)C)ncnc1N2C` (stereo not given) showed a growth of 13%.
`COc1ccc(COc2ccc(/C=C3\C(=O)Nc4ccccc43)cc2OC)cc1` gave a growth of 100%.
In the case of `COc1ccc(NC2=C(Br)C(=O)C(C)=C(C)C2=O)cc1OC`, the growth is reported as -66.6% (active).
`O=C1Nc2c(c(=O)n(-c3ccccc3)c3ccccc23)C(c2ccc(Cl)cc2)N1` (stereo not given) showed a growth of 119%.
For `O=C(/C=C(/C=C/c1csc2ccccc12)OB(F)F)/C=C/c1csc2ccccc12`, the growth was -3.4% (active).
With `C=C(C)[C@@H]1CC[C@]2(COC(C)=O)CC[C@]3(C)[C@H](CC[C@@H]4[C@@]5(C)CCCN(C(C)=O)C(C)(C)[C@@H]5CC[C@]43C)[C@@H]12` the growth was -49.5% (active).
`O=c1ccc(N=Nc2ccccc2)ccc1Cl` was tested, and the growth was -51.2% (active).
`N#Cc1nc(-c2ccccc2)oc1N1CCC(CO)C1` (stereo not given) gave a growth of 92.5%.
With `CC/C=C\C/C=C\C[C@H]1C/C=C2/C(=O)C=C[C@H]2C/C=C\CCC(=O)O1` the growth was -7.14% (active).
Work on `COc1cc(/C=C2\CCC/C(=C\c3cc(CN4CCOCC4)c(O)c(OC)c3)C2=O)cc(CN2CCOCC2)c1O` yielded a growth of 31.5%.
For `CSc1nn2c(-c3ccc4ccccc4c3)ccnc2c1C#N`, the growth was 41.3%.
In the case of `O=C(/C=C/c1ccc(Cl)cc1)c1ccc(Nc2nc(NCCO)nc(N3CCOCC3)n2)cc1`, the growth is reported as 69.4%.
For `CCOC(=O)c1cnc2c(OC)ccc(OC)c2c1Cl`, the growth was 113%.
For `CCOC(=O)CCC(=O)O[C@H]1[C@H](O[C@@H]2[C@@H](C)[C@H](O[C@H]3C[C@@](C)(OC)[C@@H](O)[C@H](C)O3)[C@@H](C)C(=O)O[C@H](CC)[C@@](C)(O)[C@H](O)[C@@H](C)C(=O)[C@H](C)C[C@@]2(C)O)O[C@H](C)C[C@@H]1N(C)C`, the growth was 109%.
`C=CC(=O)N[C@@H](Cc1ccc(-c2cc(Cl)cc(Cl)c2)cc1)[C@@H](O)[C@H](O)C(=O)O` was tested, and the growth was 101%.
`CCOc1ccc(NC(=O)Nc2ccc(OCC)cc2)cc1` was tested, and the growth was 106%.
`Nc1nc(N)nc(N2CCCCC2)n1` gave a growth of 124%.
In the case of `Cc1nn(-c2ccccc2)cc1/C=N/Nc1nc(Nc2ccccc2)nc(Nc2ccc(S(N)(=O)=O)cc2)n1`, the growth is reported as -37.1% (active).
Work on `Cc1nc2cc(Nc3nc(Cl)nc(Nc4ccc(F)cc4)n3)ccc2n1Cc1ccccc1` yielded a growth of 76.2%.
`NC(=O)Cc1nc(O)cc(=O)[nH]1` showed a growth of 111%.
Work on `COc1nc2c(cc1S(=O)(=O)c1ccccc1)CCc1c-2cnn1-c1cccc(Cl)c1` yielded a growth of 60%.
In the case of `CCCCn1c(=O)c2c(nc(NCCc3ccc(O)c(O)c3)n2CCC)n(CCCC)c1=O`, the growth is reported as 82.2%.
For `CSc1nc2[nH]ncc2c(=O)[nH]1`, the growth was 92.6%.
For `Cn1cc(-c2nnc(N)nc2-c2c[nH]c3ccc(F)cc23)c2cc(F)ccc21`, the growth was -15.1% (active).
`COc1cc(COC(=O)CCCCC[P+](c2ccccc2)(c2ccccc2)c2ccccc2)c(OC)c2c1OCO2` was tested, and the growth was -2.4% (active).
Compound `Cc1c(-n2nnc(-c3nc4ccccc4s3)c2N)c(=O)n(-c2ccccc2)n1C` has a growth of 110%.
In the case of `Cc1ccc2[nH]c(=S)n(-c3ccc(S(=O)(=O)Nc4ccc(Cl)nn4)cc3)c(=O)c2c1`, the growth is reported as 107%.
For `COc1ccc(C(=O)C(CN(C)C)CN(C)C)cc1`, the growth was -66.4% (active).
`O=C1CN2CCC1C/C2=C\c1ccnc2c(Cl)cccc12` (stereo not given) gave a growth of 90.8%.
With `CC(C)=NNc1ccccn1` the growth was 12.9%.
Work on `CCCCCc1cc[n+](CC(=O)c2ccc(Cl)cc2)cc1` yielded a growth of 65.9%.
For `S=C(SSC(=S)N1CCOCC1)N1CCOCC1`, the growth was 106%.
Work on `COC(=O)/C(=C\c1c(C)[nH]c2ccccc12)S(=O)(=O)c1ccccc1` yielded a growth of 23.4%.
`COc1cc(-c2n/c(=C\c3c(O)[nH]c4cc(Cl)ccc34)cc3c2=Nc2ccccc2-3)cc(OC)c1OC` was tested, and the growth was 73.7%.
`CSc1nnc(C2=CC(=O)c3ccccc3C2=O)n1-c1ccccc1` gave a growth of 82.6%.
In the case of `Cc1nn(-c2ccccc2)c(Oc2ccccn2)c1-c1nc2ccccc2s1`, the growth is reported as 80%.
`O=C1/C=C/[C@@H](O)[C@@H]2C[C@@H](O)C[C@H]2/C=C/CCC[C@H](C(F)(F)F)O1` was tested, and the growth was -69.1% (active).
In the case of `Cc1nc2sc(C(=O)Nc3cccc4ccccc34)c(N)c2cc1C(=O)/C=C/c1ccccc1`, the growth is reported as -3.46% (active).
`N/C(=N\c1nc2ccccc2s1)NC(=O)Nc1cccc(Cl)c1` showed a growth of 35.5%.
